Drawing on paper PMC7862700, “An all-to-all approach to the identification of sequence-specific readers for epigenetic DNA modifications on cytosine”, this text covers binding signal for 1 sequence.

Common to all, as to experiment: DAPPL (digital affinity profiling via proximity ligation, sequencing); 10 mM Tris-HCl pH 7.5, 50 mM NaCl, 1 mM DTT, 4% glycerol, room temperature, 30 min; GST-TFs on glutathione beads, 16-mer random dsDNA library, 0.1% formaldehyde crosslink after washing; high values mean tight binding
One experiment deals with T1, FLI1 (Homo sapiens, UniProt Q01543 1-452).
T1 sequence: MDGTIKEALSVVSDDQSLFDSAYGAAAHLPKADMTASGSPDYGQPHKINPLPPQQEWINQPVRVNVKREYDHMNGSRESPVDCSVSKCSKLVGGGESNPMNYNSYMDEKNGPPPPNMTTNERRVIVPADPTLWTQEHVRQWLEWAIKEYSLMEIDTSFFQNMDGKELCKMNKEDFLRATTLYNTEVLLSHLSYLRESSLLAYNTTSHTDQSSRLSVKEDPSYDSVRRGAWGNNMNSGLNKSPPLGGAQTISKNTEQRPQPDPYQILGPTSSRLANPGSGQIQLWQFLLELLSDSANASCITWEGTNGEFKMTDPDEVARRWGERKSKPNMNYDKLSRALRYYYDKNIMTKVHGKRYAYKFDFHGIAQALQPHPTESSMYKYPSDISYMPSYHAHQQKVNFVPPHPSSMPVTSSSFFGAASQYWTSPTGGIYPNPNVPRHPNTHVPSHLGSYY
The following applies: protein: recombinant; tags: N-terminal GST; dsDNA, one strand shown. A digest of the protocol: (§1)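 Binding signal is given per hexamer as its read frequency for a factor divided by its frequency in the tag-only sample. GST-fused human transcription factors were expressed in yeast, captured on glutathione beads, barcoded with DNA and pooled with that sample, then incubated with 200 nmole of a 16-mer random double-stranded DNA library in Tris/NaCl/DTT/glycerol buffer for 30 min at room temperature. The pools were then washed, crosslinked, proximity-ligated, amplified by PCR and sequenced on an Illumina NextSeq500.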

The next experiment addresses T2, ELK1 (Homo sapiens, UniProt P19419 1-428).
T2 sequence: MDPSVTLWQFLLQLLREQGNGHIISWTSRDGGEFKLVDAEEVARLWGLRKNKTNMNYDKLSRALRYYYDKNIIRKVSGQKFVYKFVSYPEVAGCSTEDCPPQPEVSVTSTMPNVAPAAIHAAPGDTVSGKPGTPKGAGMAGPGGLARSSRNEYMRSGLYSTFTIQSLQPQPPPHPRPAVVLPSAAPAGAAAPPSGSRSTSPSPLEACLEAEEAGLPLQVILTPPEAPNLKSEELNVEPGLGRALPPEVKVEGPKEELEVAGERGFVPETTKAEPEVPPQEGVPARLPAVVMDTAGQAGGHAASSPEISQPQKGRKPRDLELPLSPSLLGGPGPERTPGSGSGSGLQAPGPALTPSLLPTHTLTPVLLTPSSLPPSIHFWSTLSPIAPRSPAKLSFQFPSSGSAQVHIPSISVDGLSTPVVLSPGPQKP
The following applies: protein: recombinant; tags: N-terminal GST; dsDNA, one strand shown. A digest of the protocol: as §1

A further experiment addresses T3, GABPA (Homo sapiens, UniProt Q06546 1-454).
T3 sequence: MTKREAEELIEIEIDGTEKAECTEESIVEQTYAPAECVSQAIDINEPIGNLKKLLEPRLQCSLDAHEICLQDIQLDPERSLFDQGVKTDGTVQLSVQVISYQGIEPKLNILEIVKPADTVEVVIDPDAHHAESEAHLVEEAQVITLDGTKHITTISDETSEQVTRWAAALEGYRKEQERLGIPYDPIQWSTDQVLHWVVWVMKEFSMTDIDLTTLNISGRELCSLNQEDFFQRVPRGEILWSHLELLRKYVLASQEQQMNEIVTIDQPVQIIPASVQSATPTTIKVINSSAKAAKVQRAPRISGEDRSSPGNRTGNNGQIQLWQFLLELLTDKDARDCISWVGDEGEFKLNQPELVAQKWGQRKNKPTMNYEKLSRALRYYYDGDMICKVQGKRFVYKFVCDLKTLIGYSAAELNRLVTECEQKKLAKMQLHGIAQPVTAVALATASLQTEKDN
The following applies: protein: recombinant; tags: N-terminal GST; dsDNA, one strand shown. A digest of the protocol: as §1

In a further experiment the target is T4, ERG (Homo sapiens, UniProt P11308 1-479).
T4 sequence: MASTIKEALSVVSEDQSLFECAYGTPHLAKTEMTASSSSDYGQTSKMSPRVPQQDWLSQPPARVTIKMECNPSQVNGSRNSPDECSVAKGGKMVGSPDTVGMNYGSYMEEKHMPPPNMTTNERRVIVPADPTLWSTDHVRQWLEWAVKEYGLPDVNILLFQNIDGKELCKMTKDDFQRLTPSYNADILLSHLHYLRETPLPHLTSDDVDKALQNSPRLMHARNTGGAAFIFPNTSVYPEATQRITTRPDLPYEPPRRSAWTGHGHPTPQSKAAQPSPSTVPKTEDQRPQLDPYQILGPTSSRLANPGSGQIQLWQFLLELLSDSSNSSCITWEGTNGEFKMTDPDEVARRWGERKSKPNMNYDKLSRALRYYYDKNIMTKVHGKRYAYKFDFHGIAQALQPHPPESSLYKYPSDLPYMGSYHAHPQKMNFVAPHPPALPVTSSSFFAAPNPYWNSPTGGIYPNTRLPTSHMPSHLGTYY
The settings on record: protein: recombinant; tags: N-terminal GST; dsDNA, one strand shown. A digest of the protocol:
as §1

For a further experiment, the target named is ELF1 (Homo sapiens, UniProt P32519 1-619). The following applies: protein: recombinant; tags: N-terminal GST; dsDNA, one strand shown. A digest of the protocol:
as §1

A further experiment deals with T5, EHF (Homo sapiens, UniProt Q9NZC4 1-300).
T5 sequence: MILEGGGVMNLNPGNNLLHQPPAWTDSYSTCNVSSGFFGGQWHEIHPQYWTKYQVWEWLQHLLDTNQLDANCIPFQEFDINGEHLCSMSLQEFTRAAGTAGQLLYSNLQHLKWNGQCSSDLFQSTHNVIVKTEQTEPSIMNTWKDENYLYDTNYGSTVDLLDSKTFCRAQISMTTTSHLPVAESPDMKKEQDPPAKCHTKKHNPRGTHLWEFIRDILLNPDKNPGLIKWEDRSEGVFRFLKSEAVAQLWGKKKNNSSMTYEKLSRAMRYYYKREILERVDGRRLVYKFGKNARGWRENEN
The following applies: protein: recombinant; tags: N-terminal GST; dsDNA, one strand shown. The method, boiled down:
as §1

Another experiment concerns the target SPI1 (Homo sapiens, UniProt P17947 1-270). The settings on record: protein: recombinant; tags: N-terminal GST; dsDNA, one strand shown. A digest of the protocol: as §1
Another experiment has as its target SPIB (Homo sapiens, UniProt Q01892 1-262). The following applies: protein: recombinant; tags: N-terminal GST; dsDNA, one strand shown. The method, boiled down:
as §1

In the next experiment the target is T6, ELK3 (Homo sapiens, UniProt P41970 1-407).
T6 sequence: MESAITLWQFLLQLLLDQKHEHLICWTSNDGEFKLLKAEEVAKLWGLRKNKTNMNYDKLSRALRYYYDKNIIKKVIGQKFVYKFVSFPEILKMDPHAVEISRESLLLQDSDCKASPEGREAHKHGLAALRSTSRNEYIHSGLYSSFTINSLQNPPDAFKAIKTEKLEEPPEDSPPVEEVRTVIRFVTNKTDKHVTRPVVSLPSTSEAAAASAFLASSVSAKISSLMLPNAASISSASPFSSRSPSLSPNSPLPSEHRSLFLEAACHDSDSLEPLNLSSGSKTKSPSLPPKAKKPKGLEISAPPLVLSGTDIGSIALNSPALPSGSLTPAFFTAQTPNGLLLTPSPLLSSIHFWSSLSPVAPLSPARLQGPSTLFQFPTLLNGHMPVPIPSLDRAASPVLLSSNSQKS
The following applies: protein: recombinant; tags: N-terminal GST; dsDNA, one strand shown. A digest of the protocol: as §1

The target in the next experiment is T7, FEV (Homo sapiens, UniProt Q99581 1-238).
T7 sequence: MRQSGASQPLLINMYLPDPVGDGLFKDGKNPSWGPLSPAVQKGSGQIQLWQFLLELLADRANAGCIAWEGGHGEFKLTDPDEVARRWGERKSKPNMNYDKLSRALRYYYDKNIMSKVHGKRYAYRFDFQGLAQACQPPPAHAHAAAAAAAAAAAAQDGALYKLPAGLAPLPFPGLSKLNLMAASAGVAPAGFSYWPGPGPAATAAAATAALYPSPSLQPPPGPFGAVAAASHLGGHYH
The following applies: protein: recombinant; tags: N-terminal GST; dsDNA, one strand shown. A digest of the protocol: as §1

The target of a further experiment is ETV5 (Homo sapiens, UniProt P41161 1-510). The settings on record: protein: recombinant; tags: N-terminal GST; dsDNA, one strand shown. The method, boiled down: as §1
A further experiment addresses HSF1 (Homo sapiens, UniProt Q00613 1-529). The following applies: protein: recombinant; tags: N-terminal GST; chain copies: 3; dsDNA, one strand shown. The method, boiled down: as §1
Another experiment has as its target T8, SPIC (Homo sapiens, UniProt Q8N5J4 1-248).
T8 sequence: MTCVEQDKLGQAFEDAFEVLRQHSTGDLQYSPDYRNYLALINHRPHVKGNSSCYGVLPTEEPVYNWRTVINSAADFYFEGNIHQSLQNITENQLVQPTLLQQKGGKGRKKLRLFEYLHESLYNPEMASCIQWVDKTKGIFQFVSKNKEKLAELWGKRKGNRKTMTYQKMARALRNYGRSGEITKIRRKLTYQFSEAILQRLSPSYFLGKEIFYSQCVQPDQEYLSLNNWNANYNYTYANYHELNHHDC
The settings on record: protein: recombinant; tags: N-terminal GST; dsDNA, one strand shown. A digest of the protocol: as §1

The next experiment addresses ELF4 (Homo sapiens, UniProt Q99607 1-663). The following applies: protein: recombinant; tags: N-terminal GST; dsDNA, one strand shown. The method, boiled down:
as §1

The target of a further experiment is T9, ELK4 (Homo sapiens, UniProt P28324-2 1-405).
T9 sequence: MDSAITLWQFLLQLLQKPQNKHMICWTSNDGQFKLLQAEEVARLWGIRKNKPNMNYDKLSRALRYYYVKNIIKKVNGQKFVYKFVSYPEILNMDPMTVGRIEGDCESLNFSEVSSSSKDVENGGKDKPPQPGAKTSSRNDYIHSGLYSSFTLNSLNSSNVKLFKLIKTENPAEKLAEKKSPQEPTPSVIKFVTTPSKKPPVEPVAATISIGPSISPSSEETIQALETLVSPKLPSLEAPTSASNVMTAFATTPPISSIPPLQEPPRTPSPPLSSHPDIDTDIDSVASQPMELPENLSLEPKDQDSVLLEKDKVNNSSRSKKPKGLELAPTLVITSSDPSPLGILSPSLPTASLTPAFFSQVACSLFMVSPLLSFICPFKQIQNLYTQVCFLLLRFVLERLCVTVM
The settings on record: protein: recombinant; tags: N-terminal GST; dsDNA, one strand shown. A digest of the protocol:
as §1

For another experiment, the target named is T10, ETV2 (Homo sapiens, UniProt O00321 1-342).
T10 sequence: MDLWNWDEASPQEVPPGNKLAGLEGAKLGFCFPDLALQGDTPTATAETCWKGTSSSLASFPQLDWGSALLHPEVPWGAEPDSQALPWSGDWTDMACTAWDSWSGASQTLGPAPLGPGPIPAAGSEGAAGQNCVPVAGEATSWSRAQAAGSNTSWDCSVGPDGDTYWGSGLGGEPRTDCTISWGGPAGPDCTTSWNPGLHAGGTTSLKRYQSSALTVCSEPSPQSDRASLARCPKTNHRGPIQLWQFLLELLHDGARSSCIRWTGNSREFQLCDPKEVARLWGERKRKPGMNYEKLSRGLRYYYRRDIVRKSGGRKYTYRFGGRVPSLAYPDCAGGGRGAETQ
The settings on record: protein: recombinant; tags: N-terminal GST; dsDNA, one strand shown. A digest of the protocol:
as §1

In a further experiment the target is T11, ELF3 (Homo sapiens, UniProt P78545 1-371).
T11 sequence: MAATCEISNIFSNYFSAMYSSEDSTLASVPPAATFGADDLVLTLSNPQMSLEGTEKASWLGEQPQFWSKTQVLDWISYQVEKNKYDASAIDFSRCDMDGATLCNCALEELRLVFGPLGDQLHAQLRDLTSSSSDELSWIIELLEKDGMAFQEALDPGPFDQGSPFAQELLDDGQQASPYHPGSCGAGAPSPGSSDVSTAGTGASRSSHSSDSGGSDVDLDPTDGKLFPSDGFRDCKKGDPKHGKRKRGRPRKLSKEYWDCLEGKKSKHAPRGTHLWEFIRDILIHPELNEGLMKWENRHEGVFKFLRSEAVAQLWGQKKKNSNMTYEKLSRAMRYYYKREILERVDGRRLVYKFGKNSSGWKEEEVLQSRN
The following applies: protein: recombinant; tags: N-terminal GST; dsDNA, one strand shown. The method, boiled down:
as §1

The target in the next experiment is CRX (Homo sapiens, UniProt O43186 1-299). The settings on record: protein: recombinant; tags: N-terminal GST; dsDNA, one strand shown. A digest of the protocol:
as §1

Another experiment deals with ETV1 (Homo sapiens, UniProt P50549 1-477). The settings on record: protein: recombinant; tags: N-terminal GST; dsDNA, one strand shown. The method, boiled down:
as §1

Chain of HSF1 (Q00613 whole entry): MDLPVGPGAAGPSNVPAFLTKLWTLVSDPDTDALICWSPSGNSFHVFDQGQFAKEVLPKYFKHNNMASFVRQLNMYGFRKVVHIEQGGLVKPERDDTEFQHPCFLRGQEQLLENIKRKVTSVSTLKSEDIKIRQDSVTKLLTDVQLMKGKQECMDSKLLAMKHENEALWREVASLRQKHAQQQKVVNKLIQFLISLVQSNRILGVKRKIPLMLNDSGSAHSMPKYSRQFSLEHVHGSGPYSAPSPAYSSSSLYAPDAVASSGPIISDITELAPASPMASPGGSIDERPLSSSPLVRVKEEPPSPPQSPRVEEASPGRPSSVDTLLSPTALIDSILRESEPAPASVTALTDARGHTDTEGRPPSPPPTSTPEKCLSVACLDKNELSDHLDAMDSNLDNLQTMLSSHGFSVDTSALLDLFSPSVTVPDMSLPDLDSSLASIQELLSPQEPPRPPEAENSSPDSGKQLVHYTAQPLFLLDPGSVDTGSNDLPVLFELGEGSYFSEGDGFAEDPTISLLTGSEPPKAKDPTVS
Chain of ETV5 (P41161 whole entry): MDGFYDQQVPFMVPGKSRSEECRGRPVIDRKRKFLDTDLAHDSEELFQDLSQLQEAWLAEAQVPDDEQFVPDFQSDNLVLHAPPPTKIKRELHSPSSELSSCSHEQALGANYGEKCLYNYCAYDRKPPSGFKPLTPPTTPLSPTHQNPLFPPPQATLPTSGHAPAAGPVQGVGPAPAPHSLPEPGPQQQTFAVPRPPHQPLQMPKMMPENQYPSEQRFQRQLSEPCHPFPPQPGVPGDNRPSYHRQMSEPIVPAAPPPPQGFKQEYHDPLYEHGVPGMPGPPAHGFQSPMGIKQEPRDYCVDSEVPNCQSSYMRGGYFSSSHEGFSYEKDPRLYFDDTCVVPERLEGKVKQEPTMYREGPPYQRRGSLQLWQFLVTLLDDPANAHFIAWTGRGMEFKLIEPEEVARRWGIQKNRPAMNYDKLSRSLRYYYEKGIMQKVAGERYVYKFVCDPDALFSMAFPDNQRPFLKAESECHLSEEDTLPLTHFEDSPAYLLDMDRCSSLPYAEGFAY
Chain of ETV1 (P50549 whole entry): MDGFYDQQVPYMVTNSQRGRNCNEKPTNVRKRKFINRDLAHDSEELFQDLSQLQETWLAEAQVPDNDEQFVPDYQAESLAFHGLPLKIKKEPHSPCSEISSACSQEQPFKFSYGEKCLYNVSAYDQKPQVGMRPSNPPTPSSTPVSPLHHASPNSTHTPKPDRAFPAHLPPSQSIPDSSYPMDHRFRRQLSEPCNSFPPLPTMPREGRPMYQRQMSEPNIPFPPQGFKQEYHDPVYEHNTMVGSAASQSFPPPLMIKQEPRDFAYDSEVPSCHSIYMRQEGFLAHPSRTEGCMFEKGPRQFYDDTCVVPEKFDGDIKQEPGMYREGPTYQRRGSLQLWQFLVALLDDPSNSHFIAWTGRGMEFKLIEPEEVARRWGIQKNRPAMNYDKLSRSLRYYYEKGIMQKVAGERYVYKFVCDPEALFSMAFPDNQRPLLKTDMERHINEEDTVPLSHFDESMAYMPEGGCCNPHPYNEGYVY
Chain of ELF4 (Q99607 whole entry): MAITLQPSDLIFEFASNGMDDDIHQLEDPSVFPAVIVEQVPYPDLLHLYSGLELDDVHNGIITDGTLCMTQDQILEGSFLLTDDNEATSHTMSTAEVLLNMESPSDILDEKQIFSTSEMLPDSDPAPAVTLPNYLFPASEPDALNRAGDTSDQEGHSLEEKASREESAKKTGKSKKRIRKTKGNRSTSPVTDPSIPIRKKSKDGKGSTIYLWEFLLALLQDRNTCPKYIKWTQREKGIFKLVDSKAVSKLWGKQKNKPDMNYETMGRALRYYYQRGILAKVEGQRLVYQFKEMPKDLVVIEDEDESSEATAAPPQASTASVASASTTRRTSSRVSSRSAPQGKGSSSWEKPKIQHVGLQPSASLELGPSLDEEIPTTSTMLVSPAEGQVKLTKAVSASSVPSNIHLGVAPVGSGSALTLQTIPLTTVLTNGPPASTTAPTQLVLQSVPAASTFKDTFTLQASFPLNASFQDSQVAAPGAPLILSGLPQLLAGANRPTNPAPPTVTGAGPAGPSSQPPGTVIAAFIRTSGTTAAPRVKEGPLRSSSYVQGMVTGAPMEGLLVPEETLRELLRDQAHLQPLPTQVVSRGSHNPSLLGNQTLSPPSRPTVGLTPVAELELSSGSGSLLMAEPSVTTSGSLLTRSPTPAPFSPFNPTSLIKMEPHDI
Chain of CRX (O43186 whole entry): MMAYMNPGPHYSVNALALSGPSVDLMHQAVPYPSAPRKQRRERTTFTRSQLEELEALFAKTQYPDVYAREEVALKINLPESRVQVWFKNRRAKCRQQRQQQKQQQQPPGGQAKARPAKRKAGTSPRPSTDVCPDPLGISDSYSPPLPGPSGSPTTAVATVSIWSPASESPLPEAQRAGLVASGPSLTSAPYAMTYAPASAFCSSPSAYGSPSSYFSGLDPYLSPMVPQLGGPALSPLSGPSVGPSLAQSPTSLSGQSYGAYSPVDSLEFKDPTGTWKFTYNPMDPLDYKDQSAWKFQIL
Chain of SPIB (Q01892 whole entry): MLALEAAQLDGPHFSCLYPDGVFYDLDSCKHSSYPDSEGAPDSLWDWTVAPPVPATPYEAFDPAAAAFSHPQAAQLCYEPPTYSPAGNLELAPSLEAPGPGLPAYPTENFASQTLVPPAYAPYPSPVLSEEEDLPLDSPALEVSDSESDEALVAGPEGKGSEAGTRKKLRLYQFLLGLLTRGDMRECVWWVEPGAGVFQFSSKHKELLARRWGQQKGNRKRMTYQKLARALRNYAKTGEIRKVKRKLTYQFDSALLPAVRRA
Chain of ELF1 (P32519 whole entry): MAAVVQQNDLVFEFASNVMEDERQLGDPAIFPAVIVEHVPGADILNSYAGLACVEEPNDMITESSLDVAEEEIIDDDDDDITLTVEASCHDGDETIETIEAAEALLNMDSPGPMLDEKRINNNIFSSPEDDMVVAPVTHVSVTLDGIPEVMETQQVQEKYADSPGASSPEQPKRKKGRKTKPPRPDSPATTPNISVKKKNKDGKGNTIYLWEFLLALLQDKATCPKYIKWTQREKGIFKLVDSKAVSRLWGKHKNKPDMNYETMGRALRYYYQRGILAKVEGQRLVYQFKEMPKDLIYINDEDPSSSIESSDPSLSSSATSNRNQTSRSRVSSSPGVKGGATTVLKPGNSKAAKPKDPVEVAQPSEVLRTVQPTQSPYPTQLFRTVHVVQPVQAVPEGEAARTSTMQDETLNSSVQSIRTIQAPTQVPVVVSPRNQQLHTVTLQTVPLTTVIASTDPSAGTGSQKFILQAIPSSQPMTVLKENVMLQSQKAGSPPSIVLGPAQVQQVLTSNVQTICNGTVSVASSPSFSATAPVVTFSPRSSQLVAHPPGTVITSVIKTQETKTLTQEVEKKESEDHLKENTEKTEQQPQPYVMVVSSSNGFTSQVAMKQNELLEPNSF

On to ACTTAC, for which the binding signal is 1.14 fold enrichment (6-mer frequency, TF over GST control) with FLI1; 1.17 fold enrichment (6-mer frequency, TF over GST control) in the experiment with ELK1; 1.2 fold enrichment (6-mer frequency, TF over GST control) in the experiment with GABPA; 1.1 fold enrichment (6-mer frequency, TF over GST control) with ERG; 1.18 fold enrichment (6-mer frequency, TF over GST control) with ELF1; 1.28 fold enrichment (6-mer frequency, TF over GST control) with EHF. In addition, the binding signal in the experiment with SPI1 was 1.27 fold enrichment (6-mer frequency, TF over GST control); in the experiment with SPIB, 1.1 fold enrichment (6-mer frequency, TF over GST control); in the experiment with ELK3 it was 1.12 fold enrichment (6-mer frequency, TF over GST control); in the experiment with FEV, 1.09 fold enrichment (6-mer frequency, TF over GST control); in the experiment with ETV5, 1.17 fold enrichment (6-mer frequency, TF over GST control); in the experiment with HSF1, 1.15 fold enrichment (6-mer frequency, TF over GST control). Besides, the binding signal in the experiment with SPIC was 1.1 fold enrichment (6-mer frequency, TF over GST control); with ELF4 it was 1.24 fold enrichment (6-mer frequency, TF over GST control); with ELK4, 1.12 fold enrichment (6-mer frequency, TF over GST control); with ETV2, 1.06 fold enrichment (6-mer frequency, TF over GST control); with ELF3 it was 1.23 fold enrichment (6-mer frequency, TF over GST control); with CRX it was 1.42 fold enrichment (6-mer frequency, TF over GST control). Further, the binding signal in the experiment with ETV1 is 1.16 fold enrichment (6-mer frequency, TF over GST control).
